Screening results from PubChem.
Hits are enriched below; roughly 14% of the tested compounds scored in any of these assays.
Shiga toxin inh: blocks Shiga toxin action in Vero cells | Vero cells, Shiga toxin protein synthesis inhibition reporter | inhibition, % at 38.7 µM | 290,000 compounds, 9.2% hits; in the data active means inhibition mostly above about 28%, no sharp cut-off; inactive means mostly below about 43%
NS1 function inh: blocks influenza NS1 protein function; Potency, µM (series often up to 46.1 µM); 270,000 compounds, 0.4% hits; calls by dose curve; further: actives are rising curves; nearly all actives have a fitted effect of over 50% in size
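S. cerevisiae expressing influenza A NS1, grown in glucose, washed, then diluted 1:100 into pH 6.0 -URA galactose medium with 23 nl compound. Growth recovery read as OD600; NS1-free strain serves as control.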
Giardia FBPA inh: Giardia lamblia aldolase inhibition | Potency, µM (top dose mostly 59.6 µM), actives largely listed as inhibitors | 290,000 compounds, 0.71% hits | A8B2U2 | purified Giardia FBPA; further: nearly all actives have a fitted effect of over 55% in size
Target sequence (A8B2U2 whole entry, looked up): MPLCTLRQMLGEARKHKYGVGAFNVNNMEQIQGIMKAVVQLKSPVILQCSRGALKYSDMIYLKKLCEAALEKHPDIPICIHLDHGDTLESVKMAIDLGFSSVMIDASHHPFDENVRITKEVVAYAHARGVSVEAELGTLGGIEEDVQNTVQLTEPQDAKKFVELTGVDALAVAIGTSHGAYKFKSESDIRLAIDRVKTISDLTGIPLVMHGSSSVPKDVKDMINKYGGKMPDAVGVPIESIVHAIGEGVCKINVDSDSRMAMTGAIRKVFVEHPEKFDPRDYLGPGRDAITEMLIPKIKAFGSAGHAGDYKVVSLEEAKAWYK
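40 nM FBPA preincubated 10 min at RT with compound (up to 57.5 uM final), then substrate plus GAPDH/TPI/NAD/arsenate coupling and diaphorase/resazurin added. Fluorescence read after 20 min at RT, 525/598 nm.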
Cycloheximide cs: counter-screen for Shiga toxin inhibitors: cycloheximide protein synthesis inhibition; cell reporter, cycloheximide protein synthesis inhibition counterscreen; max response, %; 300,000 compounds, 12% hits; in the data active means max response mostly above about 13%, no sharp cut-off; inactive means mostly below about 14%; further: read at 38.3 µM for the half of the compounds with a filed dose
LmPK inh: blocks Leishmania mexicana pyruvate kinase activity; purified LmPK, Kinase-Glo ATP luminescence, 1 h; Potency, µM (series often up to 57.5 µM), hits mostly inhibitors; 290,000 compounds, 0.37% hits
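Purified LmPK (0.1 nM) converted ADP (0.1 mM) to ATP with PEP (0.5 mM) in imidazole buffer pH 7.2 with KCl and MgCl2, 1 h at room temperature. ATP was read by Kinase-Glo luminescence; data normalized to uninhibited and no-enzyme controls.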
A number is an active result; [ ] = remark or other dose. Unless noted, the call rests on the fitted dose curve; in most records, active means well fitted curve in the direction sought with a large enough effect; inconclusive means small, poorly fitted or top-dose-only effect, or another doubt; inactive means no such curve, though single readings can be large; an effect the other way counts as inactive or inconclusive.

Results for COc1cccc(NC(=O)COc2cc(O)c3c(c2)OC(C)(C)CC3=O)c1 ?
Shiga toxin inh: inactive; NS1 function inh: inactive; Giardia FBPA inh: inactive; Cycloheximide cs: 23.9; LmPK inh: inactive

What do the screens show for `CCC1CSC(Nc2ccc(C(=O)/C=C/c3ccc(Br)cc3)cc2)=N1` (stereo unspecified)?
Shiga toxin inh: 56.9; NS1 function inh: inconclusive; Giardia FBPA inh: inactive; Cycloheximide cs: 48.9; LmPK inh: inactive

How did CC(C)[C@@H](CO)NC(=O)c1ccc2c3n(nc2c1)-c1ccc(Cl)cc1CO3 do in these assays?
Shiga toxin inh: 46.2; NS1 function inh: inactive; Giardia FBPA inh: inactive; Cycloheximide cs: 33.8; LmPK inh: inactive

What do the screens show for `CCCNc1nc(C#N)nc(Nc2ccccc2)n1`?
Giardia FBPA inh: inactive

How did N#C/C(=C\c1ccc(OCc2ccccc2)cc1)C(N)=O do in these assays?
Shiga toxin inh: 89.6; Giardia FBPA inh: inactive; Cycloheximide cs: 24.0; LmPK inh: inactive

What do the screens show for `COC(=O)Nc1nnc(-c2ccco2)s1`?
Shiga toxin inh: inactive; NS1 function inh: inactive; Giardia FBPA inh: inactive; Cycloheximide cs: 12; LmPK inh: inactive

How did O=C(/C=C/c1ccco1)NC(=S)Nc1ccc(C(=O)O)cc1 do in these assays?
Shiga toxin inh: 52; NS1 function inh: inactive; Giardia FBPA inh: inconclusive; Cycloheximide cs: 23; LmPK inh: inactive

Results for O=C(Nc1nc2ccccc2s1)c1cc(-c2ccccc2)nn1-c1ccccc1 ?
Shiga toxin inh: 24; NS1 function inh: inconclusive; Giardia FBPA inh: inactive; Cycloheximide cs: 26; LmPK inh: inactive

What do the screens show for `CCc1cc2c(nc1CC)CCN(CC/C(C)=N/O[C@@H](C)c1cn([C@@H]3COC[C@@H]3O)nn1)C2`?
Giardia FBPA inh: inactive[12.9 µM]

Results for O=C1CCCC/C1=N\Nc1ccc(OCc2ccccc2)cc1 ?
Shiga toxin inh: 56; NS1 function inh: inactive; Giardia FBPA inh: inactive; Cycloheximide cs: 21; LmPK inh: inactive

What do the screens show for `CCn1nnnc1SCC(=O)c1cccc(OC)c1`?
Shiga toxin inh: inactive; NS1 function inh: inactive; Giardia FBPA inh: inactive; Cycloheximide cs: 19; LmPK inh: inactive

Results for C[C@@]12Cc3cnc(-c4ccccc4)nc3C[C@@H]1CC[C@@H]1[C@H]3CC[C@@](C)(O)[C@]3(C)CC[C@@H]12 ?
NS1 function inh: inactive

What do the screens show for `Cn1nnc2c[n+](CC(=O)c3ccc(Cl)cc3)cc(Br)c21`?
Shiga toxin inh: inactive; NS1 function inh: inactive; Giardia FBPA inh: inconclusive; Cycloheximide cs: inactive; LmPK inh: inactive

Results for Nc1nc(NC(=O)c2cccs2)nn1-c1ccccc1 ?
Shiga toxin inh: inactive; NS1 function inh: inactive; Giardia FBPA inh: inactive; Cycloheximide cs: 30.3; LmPK inh: inactive

Results for CN(C)c1ccc(-c2nc3cnccn3c2Nc2ccc3c(c2)OCCO3)cc1 ?
Shiga toxin inh: 87; NS1 function inh: inactive; Giardia FBPA inh: inactive; Cycloheximide cs: 31; LmPK inh: inactive

What do the screens show for `C=CCn1c(-c2ccc(C)cc2)nc2ccccc21`?
Shiga toxin inh: inactive; NS1 function inh: inactive; Giardia FBPA inh: inactive; Cycloheximide cs: inactive; LmPK inh: inactive

How did COc1ccc(-c2ccc(-c3nnn(CC(=O)N4CCOCC4)n3)cc2)cc1 do in these assays?
Shiga toxin inh: inactive; NS1 function inh: inactive; Giardia FBPA inh: inactive; Cycloheximide cs: 23; LmPK inh: inactive

Results for Cn1cccc1-c1nc2ccc(NC(=O)c3cccs3)cc2[nH]1 ?
Shiga toxin inh: inactive; NS1 function inh: inactive; Giardia FBPA inh: inactive; Cycloheximide cs: 26.1; LmPK inh: inactive

Results for CCOc1ccc(NC(=O)NCc2cccnc2)cc1 ?
Shiga toxin inh: inactive; NS1 function inh: inactive; Giardia FBPA inh: inactive; Cycloheximide cs: inactive; LmPK inh: inactive

What do the screens show for `Cc1cc(C(=O)N/N=C/C=C/c2ccccc2[N+](=O)[O-])c(C)o1`?
Shiga toxin inh: inactive; Giardia FBPA inh: inactive; Cycloheximide cs: inactive; LmPK inh: inactive

What do the screens show for `COc1ccccc1CNc1ccc(CNc2ncn[nH]2)cc1`?
Shiga toxin inh: inactive; NS1 function inh: inactive; Giardia FBPA inh: inactive; Cycloheximide cs: inactive; LmPK inh: inactive

What do the screens show for `COc1ccc(Oc2ncc3ncc(=O)n(Cc4cccs4)c3n2)cc1`?
Giardia FBPA inh: inactive

Results for c1ccc2[nH]c3cc4ncnc4cc3nc2c1 ?
Shiga toxin inh: 36; NS1 function inh: inactive; Giardia FBPA inh: inconclusive; Cycloheximide cs: 28; LmPK inh: inactive

Results for CC(=O)Nc1ccc(S(=O)(=O)Nc2c(NC3CCCCC3)c3ccccc3oc2=O)cc1 ?
Shiga toxin inh: inactive; NS1 function inh: inactive; Giardia FBPA inh: inactive; Cycloheximide cs: inactive; LmPK inh: inactive

Results for CC(C)[C@H]1CN(C)CCN1Cc1cn(C)nc1-c1cccc(Cl)c1 ?
Shiga toxin inh: inactive; NS1 function inh: inactive; Giardia FBPA inh: inactive; Cycloheximide cs: inactive; LmPK inh: inactive

What do the screens show for `O=S(=O)(c1ccccc1)N1CC1c1ccccc1` (stereo unspecified)?
Shiga toxin inh: 38; NS1 function inh: inactive; Giardia FBPA inh: inactive; Cycloheximide cs: 47; LmPK inh: inactive

Results for Cc1ccc(CSc2nnc(-c3ccncc3)n2C)cc1 ?
Shiga toxin inh: inactive; NS1 function inh: inactive; Giardia FBPA inh: inactive; Cycloheximide cs: inactive; LmPK inh: inactive

What do the screens show for `COc1ccc(NC(=O)CSc2nnc(NC(=O)c3ccco3)s2)cc1OC`?
Shiga toxin inh: inactive; NS1 function inh: inactive; Cycloheximide cs: inactive; LmPK inh: inactive

What do the screens show for `COc1ccc(OCCC(=O)N2CCN(C)CC2)cc1`?
Shiga toxin inh: inactive; NS1 function inh: inactive; Giardia FBPA inh: inactive; Cycloheximide cs: inactive; LmPK inh: inactive

What do the screens show for `O=C(CCc1nnc2ccc(NCc3ccco3)nn12)N1CCN(c2ccc(F)cc2)CC1`?
Shiga toxin inh: inactive; NS1 function inh: inactive; Giardia FBPA inh: inactive; Cycloheximide cs: inactive; LmPK inh: inactive

Results for O=C(Nc1cccc(C(=O)Nc2ccc(Cl)cn2)c1)c1ccccc1 ?
Shiga toxin inh: inactive; NS1 function inh: inactive; Giardia FBPA inh: inactive; Cycloheximide cs: inactive; LmPK inh: inactive

How did CC(C)OCCCn1c(NN)nc2ccccc2c1=O do in these assays?
Shiga toxin inh: inactive; NS1 function inh: inactive; Giardia FBPA inh: inactive; Cycloheximide cs: inactive; LmPK inh: inactive

What do the screens show for `O=C(O)c1ccc(N/N=C/c2cccc3cccnc23)cc1`?
Shiga toxin inh: 83; NS1 function inh: inactive; Giardia FBPA inh: inactive; Cycloheximide cs: 49; LmPK inh: inactive

How did C/C(=N\NS(=O)(=O)c1ccc([N+](=O)[O-])cc1)c1ccc(NC(=O)c2ccco2)cc1 do in these assays?
Shiga toxin inh: inactive; Giardia FBPA inh: inactive; Cycloheximide cs: 25; LmPK inh: inactive

What do the screens show for `CCOc1ccc2nc(N3CCCC(C(=O)NCCCN4CCOCC4)C3)sc2c1` (stereo unspecified)?
Shiga toxin inh: 58; NS1 function inh: inactive; Giardia FBPA inh: inactive; Cycloheximide cs: 28; LmPK inh: inactive

Results for O=C(c1ccc(-n2cccc2)cc1)N1CCCCC1 ?
Shiga toxin inh: inactive; Giardia FBPA inh: inactive; Cycloheximide cs: 25.6; LmPK inh: inactive
